In PubChem BioAssay (EPA / NIEHS):
Activity calls are given as the source filed them. The calls were made as follows: active = hit-call score of the fitted dose curve at least 0.9, where 1 is the maximum; inactive = score below 0.9.

Columns and labels:
[1] = target: CCAAT/enhancer-binding protein beta (Homo sapiens) (UniProt P17676); assay: ATG_C_EBP_CIS: Attagene CIS-FACTORIAL HepG2 Assay for human CCAAT/Enhancer Binding Protein (C/EBP) beta (AID 2282927); conditions: HepG2 Attagene cis-factorial transcription factor reporter; actives raise or lower the signal
Sequence of CCAAT/enhancer-binding protein beta (Homo sapiens) (P17676 whole entry, looked up): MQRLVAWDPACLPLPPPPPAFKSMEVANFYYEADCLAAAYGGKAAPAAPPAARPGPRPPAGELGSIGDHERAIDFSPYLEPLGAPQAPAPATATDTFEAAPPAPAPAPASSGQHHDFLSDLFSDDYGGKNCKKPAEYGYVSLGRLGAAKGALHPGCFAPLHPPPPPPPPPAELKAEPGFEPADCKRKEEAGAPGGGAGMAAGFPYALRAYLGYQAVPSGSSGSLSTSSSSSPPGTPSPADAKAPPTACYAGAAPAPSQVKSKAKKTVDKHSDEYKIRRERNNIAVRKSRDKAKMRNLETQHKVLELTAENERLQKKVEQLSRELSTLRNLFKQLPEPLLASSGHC
How it was run: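 HepG2 transiently transfected with multiplexed reporter units under cis-regulatory promoters reporting endogenous C/EBPb activity. After 24 h exposure, reporter mRNA assayed by RT-PCR, fluorescent labelling, HpaI digestion and capillary electrophoresis; bidirectional fitting versus DMSO.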

[2] = ATG_CMV_CIS: Attagene CIS-FACTORIAL HepG2 Assay for human CMV (Internal Marker) (AID 2282928); conditions: HepG2 CMV promoter reporter, transcription factor profiling; actives raise or lower the signal;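 also: endpoint acts as a background internal control marker rather than a target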
How it was run: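 Readout: fluorescent reporter cDNA fragments separated by capillary electrophoresis after RT-PCR and HpaI cut. Cells: HepG2 carrying transfected cis-promoter reporter constructs, dosed 24 h. Endpoint serves as background internal-marker control, fit bidirectionally versus DMSO.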

[3] = ATG_DR4_LXR_CIS: Attagene CIS-FACTORIAL HepG2 Assay for human Liver X Receptor (LXR), DR4 submotif (AID 2282929); conditions: HepG2 Attagene DR4 cis-reporter, mRNA transcription; actives raise or lower the signal
How it was run: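 Transiently transfected HepG2 liver cells; cis-regulated reporters; 24 h dosing. RT-PCR plus CE read-out of reporter mRNA. DMSO baseline, bidirectional curve fitting.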

[4] = target: Aryl hydrocarbon receptor (Homo sapiens) (UniProt P35869); assay: ATG_Ahr_CIS: Attagene CIS-FACTORIAL HepG2 Assay for human Aryl Hydrocarbon Receptor (Ahr) (AID 2282930); conditions: HepG2 AhR cis-factorial reporter transcription; actives raise or lower the signal
Sequence of Aryl hydrocarbon receptor (Homo sapiens) (P35869 whole entry, looked up): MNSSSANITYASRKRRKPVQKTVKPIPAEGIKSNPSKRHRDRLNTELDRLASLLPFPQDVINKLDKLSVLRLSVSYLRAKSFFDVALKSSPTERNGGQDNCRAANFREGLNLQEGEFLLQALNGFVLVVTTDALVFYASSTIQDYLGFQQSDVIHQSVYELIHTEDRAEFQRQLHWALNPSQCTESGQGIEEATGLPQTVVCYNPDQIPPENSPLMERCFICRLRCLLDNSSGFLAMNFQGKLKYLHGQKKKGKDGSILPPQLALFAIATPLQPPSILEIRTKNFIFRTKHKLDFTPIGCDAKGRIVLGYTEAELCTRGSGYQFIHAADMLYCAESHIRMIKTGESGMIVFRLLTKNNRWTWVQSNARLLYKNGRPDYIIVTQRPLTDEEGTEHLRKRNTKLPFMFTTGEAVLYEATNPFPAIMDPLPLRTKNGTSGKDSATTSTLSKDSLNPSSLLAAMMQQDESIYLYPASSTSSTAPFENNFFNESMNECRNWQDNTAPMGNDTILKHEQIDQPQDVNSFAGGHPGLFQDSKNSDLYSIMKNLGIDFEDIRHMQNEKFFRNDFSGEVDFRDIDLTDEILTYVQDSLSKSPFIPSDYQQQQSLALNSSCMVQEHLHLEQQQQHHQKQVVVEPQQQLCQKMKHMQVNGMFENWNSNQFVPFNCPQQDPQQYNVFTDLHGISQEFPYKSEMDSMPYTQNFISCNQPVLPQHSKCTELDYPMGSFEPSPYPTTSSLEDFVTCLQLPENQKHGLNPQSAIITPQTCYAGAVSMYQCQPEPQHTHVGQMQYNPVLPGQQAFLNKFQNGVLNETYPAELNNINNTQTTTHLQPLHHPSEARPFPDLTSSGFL
How it was run: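 HepG2 cells transiently transfected with cis-element-driven multiplexed reporter units; endogenous AhR activity read as reporter mRNA 24 h after dosing, via RT-PCR, 6-FAM labelling, HpaI digestion and capillary electrophoresis. Bidirectional fit relative to DMSO.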

[5] = ATG_AP_1_CIS: Attagene CIS-FACTORIAL HepG2 Assay for human Activator Protein 1 (AP-1) (AID 2282931); conditions: HepG2 Attagene cis-factorial AP-1 reporter mRNA; actives raise or lower the signal
How it was run: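 We transfected HepG2 cells transiently with a set of cis-regulated reporter transcription units, dosed them for 24 h, and quantified reporter mRNA via RT-PCR and capillary electrophoresis, scoring gain or loss of signal relative to DMSO.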

[6] = ATG_AP_2_CIS: Attagene CIS-FACTORIAL HepG2 Assay for human Activator Protein 2 (AP-2) (AID 2282932); conditions: HepG2 AP-2 cis-reporter, Attagene transcription factor profiling; actives raise or lower the signal
How it was run: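 Liver-derived HepG2 line, cis-reporter system measuring endogenous factors; 24 h dosing; reporter mRNA detected by fluorescent RT-PCR and capillary electrophoresis.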

[7] = ATG_BRE_CIS: Attagene CIS-FACTORIAL HepG2 Assay for human Bone Morphogenetic Protein (BMP) Response Element (BRE) (AID 2282933); conditions: HepG2 BMP response element reporter, Attagene transcription factor profiling; actives raise or lower the signal
How it was run: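 Endogenous transcription factor activity read in transiently transfected HepG2 cells after 24 h chemical exposure. Bidirectional curve fitting against DMSO; readout is reporter transcript level by RT-PCR with capillary electrophoresis of labelled products.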

[8] = target: Retinoic acid receptor alpha (Homo sapiens) (UniProt P10276); assay: ATG_DR5_RAR_CIS: Attagene CIS-FACTORIAL HepG2 Assay for human Retinoic Acid Receptor Alpha (RARE), DR5 submotif (AID 2282934); conditions: HepG2 Attagene cis-factorial RARE DR5 reporter, mRNA; actives raise or lower the signal;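 as to AC50: reporter responds to endogenous RAR alpha beta and gamma in HepG2 not RARA alone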
Sequence of Retinoic acid receptor alpha (Homo sapiens) (P10276 whole entry, looked up): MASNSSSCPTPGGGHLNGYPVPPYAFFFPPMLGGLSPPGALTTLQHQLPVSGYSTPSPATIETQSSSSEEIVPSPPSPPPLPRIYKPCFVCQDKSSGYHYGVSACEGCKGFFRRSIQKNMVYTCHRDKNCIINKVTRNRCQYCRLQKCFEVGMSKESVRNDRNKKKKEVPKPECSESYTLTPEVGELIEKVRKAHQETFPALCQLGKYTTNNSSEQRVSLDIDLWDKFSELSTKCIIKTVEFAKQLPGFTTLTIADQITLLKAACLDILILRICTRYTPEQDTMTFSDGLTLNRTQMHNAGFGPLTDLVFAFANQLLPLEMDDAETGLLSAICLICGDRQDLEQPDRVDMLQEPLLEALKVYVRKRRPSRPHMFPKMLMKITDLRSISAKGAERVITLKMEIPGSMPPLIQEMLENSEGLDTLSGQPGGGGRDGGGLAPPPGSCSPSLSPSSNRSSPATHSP
How it was run: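 HepG2 cells transiently transfected with multiplexed reporter units; DR5 cis-element drives reporter through endogenous transcription factors. After 24 h dosing, reporter mRNA quantified by RT-PCR, fluorescent labeling, HpaI digestion and capillary electrophoresis; bidirectional fitting versus DMSO.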

[9] = target: Transcription factor E2F1 (Homo sapiens) (UniProt Q01094); assay: ATG_E2F_CIS: Attagene CIS-FACTORIAL HepG2 Assay for human E2F Transcription Factor 1 (AID 2282935); conditions: HepG2 Attagene cis-reporter, E2F reporter RNA transcripts; actives raise or lower the signal
Sequence of Transcription factor E2F1 (Homo sapiens) (Q01094 whole entry, looked up): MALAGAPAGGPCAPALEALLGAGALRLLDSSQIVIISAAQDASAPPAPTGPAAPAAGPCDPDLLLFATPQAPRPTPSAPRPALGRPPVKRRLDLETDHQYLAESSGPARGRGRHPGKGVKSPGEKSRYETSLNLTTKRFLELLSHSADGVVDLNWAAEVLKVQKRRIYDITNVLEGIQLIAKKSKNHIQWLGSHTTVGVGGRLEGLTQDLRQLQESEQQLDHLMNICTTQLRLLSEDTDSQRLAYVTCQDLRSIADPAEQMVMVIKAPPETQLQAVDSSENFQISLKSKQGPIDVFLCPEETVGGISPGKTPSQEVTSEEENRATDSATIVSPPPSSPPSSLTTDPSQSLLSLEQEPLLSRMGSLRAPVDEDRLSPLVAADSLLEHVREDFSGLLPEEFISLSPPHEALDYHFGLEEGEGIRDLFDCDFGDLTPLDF
How it was run: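 Liver-derived HepG2 cells expressing transfected promoter-driven reporter units received test chemical for 24 hours. Signal gains or losses were fitted bidirectionally against DMSO.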

[10] = ATG_E_Box_CIS: Attagene CIS-FACTORIAL HepG2 Assay for human Enhancer Box (E-box) (AID 2282936); conditions: HepG2 E-box cis-reporter transcription, actives raise or lower the signal
How it was run: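 In this cell-based setup, HepG2 cells bearing transfected promoter-driven reporter units were exposed to chemicals for 24 h; reporter transcripts were amplified, 6-FAM-labelled, cut with HpaI and sized by capillary electrophoresis.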

[11] = ATG_M_61_CIS: Attagene CIS-FACTORIAL HepG2 Assay for M61 Transcription Factor (Internal Marker) (AID 2282937); conditions: HepG2 Attagene CIS-FACTORIAL M61 internal marker reporter; actives raise or lower the signal
How it was run: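 Multiplexed reporter mRNA assay, HepG2 human hepatoma cells, 24 h treatment. Signal: FAM-labelled, HpaI-digested RT-PCR fragments by CE. Fit: bidirectional, baseline DMSO.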

[12] = ATG_CRE_CIS: Attagene CIS-FACTORIAL HepG2 Assay for human cAMP Responsive Element (CRE) binding protein 3 (AID 2282926); conditions: HepG2 CRE cis-reporter, Attagene multiplexed mRNA; actives raise or lower the signal
How it was run: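 Assay format: transient reporter transfection of HepG2, 24 h treatment, total RNA isolation with DNase I step. Reporter abundance read by fluorescence after PCR and capillary separation; DMSO-normalised gain or loss fitting.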

Measured: AC50

C[C@]12CC[C@H](O)CC1=CC[C@@H]1[C@@H]2CC[C@]2(C)C(=O)CC[C@@H]12
active: [2] 27.7 µM
inactive: [1] | [3] | [4] | [5] | [6] | [7] | [8] | [9] | [10] | [11]

CC1CN1P(=O)(N1CC1C)N1CC1C (configuration not stated)
inactive: [2] | [3] | [4] | [5] | [6] | [7] | [9] | [10] | [11]

CCC(C)c1cccc(C(C)CC)c1O (configuration not stated)
inactive: [2] | [3] | [4] | [5] | [6] | [7] | [8] | [9] | [10] | [11]

CC(=[OH+])/C=C(/C)[O-].CC(=[OH+])/C=C(/C)[O-].CC(=[OH+])/C=C(/C)[O-].[Al]
inactive: [2] | [3] | [4] | [5] | [6] | [7] | [9] | [10] | [11]

C=CC#N
inactive: [1] | [3] | [4] | [5] | [6] | [7] | [8] | [9] | [10] | [11]

Nc1ccc(Cl)cc1C(=O)c1ccccc1
inactive: [1] | [2] | [4] | [5] | [6] | [7] | [9] | [10] | [11]
active: [3] 49.5 µM

CCCCCCCCC(=O)NCc1ccc(O)c(OC)c1
active: [3] 54.5 µM | [7] 171 µM
inactive: [1] | [2] | [5] | [6] | [8] | [9] | [10] | [11]

NC(=S)Nc1ccccc1
inactive: [1] | [2] | [3] | [4] | [5] | [6] | [7] | [8] | [9] | [10] | [11]

O=C1CCCN1
inactive: [2] | [3] | [4] | [5] | [6] | [7] | [9] | [10] | [11]

Cc1ccc(N)cc1Cl
inactive: [1] | [2] | [3] | [5] | [6] | [7] | [8] | [9] | [10] | [11]

CC(=O)C(Cl)C(=O)N(C)C (configuration not stated)
inactive: [12] | [3] | [4] | [5] | [6] | [7] | [9] | [10] | [11]

COC(=O)c1sccc1S(=O)(=O)NC(=O)Nc1nc(C)nc(OC)n1
inactive: [1] | [2] | [3] | [4] | [5] | [6] | [7] | [9] | [10] | [11]

Cl/C=C/Cl
inactive: [3] | [4] | [5] | [6] | [7] | [8] | [9] | [10] | [11]

COP(=S)(OC)Oc1ccc(S(=O)(=O)N(C)C)cc1
inactive: [1] | [2] | [3] | [4] | [5] | [6] | [7] | [9] | [10] | [11]

ClC1=C(Cl)[C@]2(Cl)[C@H]3[C@H]([C@H]4C=C[C@H]3C4)[C@@]1(Cl)C2(Cl)Cl
inactive: [12] | [4] | [5] | [6] | [7] | [9] | [10] | [11]
active: [3] 10.2 µM

Cc1ccc2ccccc2c1C
inactive: [1] | [2] | [3] | [6] | [7] | [8] | [9] | [10] | [11]
active: [4] 6.24 µM

O=S(=O)(c1ccc(Cl)cc1)c1ccc(Cl)cc1
active: [5] 35.8 µM
inactive: [12] | [3] | [4] | [6] | [7] | [9] | [10] | [11]

CCc1ccccc1C
inactive: [12] | [3] | [4] | [5] | [6] | [7] | [8] | [9] | [10] | [11]

CNC
inactive: [12] | [3] | [4] | [5] | [6] | [7] | [9] | [10] | [11]

COP(=O)(OC)OC
inactive: [1] | [3] | [4] | [5] | [6] | [7] | [9] | [10] | [11]

CCNc1nc(NC(C)(C)C)nc(SC)n1
inactive: [12] | [3] | [4] | [6] | [7] | [9] | [11]
active: [5] 152 µM | [10] 160 µM

C[C@H]1O[C@@H](O[C@H]2[C@@H](O)C[C@H](O[C@H]3[C@@H](O)C[C@H](O[C@H]4CC[C@@]5(C)[C@H](CC[C@@H]6[C@@H]5CC[C@]5(C)[C@@H](C7=CC(=O)OC7)CC[C@]65O)C4)O[C@@H]3C)O[C@@H]2C)C[C@H](O)[C@@H]1O
active: [1] 2.99 µM | [3] 0.0564 µM | [5] 13.6 µM | [6] 0.141 µM
inactive: [7] | [9] | [10] | [11]

CCCCCCCCSC(=O)Oc1cc(Cl)nnc1-c1ccccc1
active: [2] 171 µM | [3] 159 µM | [5] 122 µM | [8] 100 µM
inactive: [1] | [4] | [6] | [7] | [9] | [10] | [11]

COC[C@H](C)N(C(=O)CCl)c1c(C)csc1C
inactive: [1] | [2] | [3] | [4] | [5] | [6] | [7] | [9] | [10] | [11]

C(=NC1CCCCC1)=NC1CCCCC1
inactive: [1] | [4] | [5] | [6] | [9] | [11]
active: [3] 33.4 µM | [7] 2.69 µM | [10] 33.4 µM

CC1(C)CCC(Cc2ccc(Cl)cc2)C1(O)Cn1cncn1 (configuration not stated)
inactive: [12] | [6] | [9] | [10] | [11]
active: [3] 56.7 µM | [4] 4.7 µM | [5] 33.4 µM | [7] 52.3 µM

CNC(=O)O/N=C/C(C)(C)S(C)=O (configuration not stated)
inactive: [1] | [2] | [6] | [7] | [8] | [9] | [10] | [11]
active: [3] 99.5 µM | [5] 73 µM

ClC(Cl)=C(Cl)C(Cl)=C(Cl)Cl
inactive: [1] | [5] | [7] | [8] | [9] | [10] | [11]
active: [3] 100 µM | [4] 71.4 µM | [6] 165 µM

COc1cc(OC)nc(NC(=O)NS(=O)(=O)c2ncccc2C(=O)N(C)C)n1
inactive: [1] | [2] | [3] | [4] | [5] | [6] | [7] | [9] | [10] | [11]

CCN(CC)C(=O)Cl
inactive: [1] | [2] | [3] | [4] | [5] | [6] | [7] | [9] | [10] | [11]

C=CCc1ccc(OC)cc1
inactive: [1] | [2] | [3] | [4] | [5] | [6] | [7] | [9] | [10] | [11]

CC(C)C1CCC(Cc2ccc(Cl)cc2)C1(O)Cn1cncn1 (configuration not stated)
inactive: [2] | [6] | [8] | [9] | [10] | [11]
active: [3] 18.1 µM | [4] 3.08 µM | [5] 17.5 µM | [7] 11 µM

ClCc1ccccn1
inactive: [1] | [3] | [5] | [6] | [7] | [9] | [10] | [11]
active: [4] 76 µM

BrCCBr
inactive: [2] | [3] | [4] | [5] | [6] | [7] | [9] | [10] | [11]

CCOC(=O)/C=C(C)/C=C/C[C@@H](C)CCCC(C)C
active: [1] 179 µM | [2] 132 µM | [3] 53.5 µM | [5] 100 µM | [6] 46.9 µM | [8] 33.4 µM | [9] 180 µM | [10] 106 µM
inactive: [7] | [11]
